This experiment relates to A673/TR/shEF. Briefly: cell viability (LOESS-normalised, relative to median of negative controls) (log2 ratio); higher = more viable cells (less compound effect), active = hit call of the paper (over 3 MAD below the median). The following applies: treatment time: 72 h. The method, boiled down:
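A673/TR/shEF Ewing sarcoma cells (1,500 per well, 384-well plates) were grown with or without doxycycline to induce EWS-FLI1 shRNA knockdown, starting 24 h before compounds. Library compounds at two or more concentrations, with DMSO controls, were added for three days. Cell viability was read by CellTiter-Glo luminescence on an Envision reader, then LOESS-corrected per plate, divided by the median of negative controls and log2-transformed. Hits were wells at least three median absolute deviations from the median of all screened wells.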

Where [1] appears, read: 0.25 µM, library screen: screen1, EWS-FLI1 expression: high (no doxycycline).
The mark [2] stands for this setting: 0.25 µM, library screen: screen1, EWS-FLI1 expression: low (doxycycline-induced shRNA knockdown).
[3] abbreviates: 2.5 µM, library screen: screen1, EWS-FLI1 expression: high (no doxycycline).
The mark [4] stands for this setting: 2.5 µM, library screen: screen1, EWS-FLI1 expression: low (doxycycline-induced shRNA knockdown).
Setting [5] is: 0.103 µM, library screen: screen3, EWS-FLI1 expression: high (no doxycycline).
[6] abbreviates: 0.103 µM, library screen: screen3, EWS-FLI1 expression: low (doxycycline-induced shRNA knockdown).
Where [7] appears, read: 0.308 µM, library screen: screen3, EWS-FLI1 expression: high (no doxycycline).
The mark [8] stands for this setting: 0.308 µM, library screen: screen3, EWS-FLI1 expression: low (doxycycline-induced shRNA knockdown).
Where [9] appears, read: 0.926 µM, library screen: screen3, EWS-FLI1 expression: high (no doxycycline).
Where [10] appears, read: 0.926 µM, library screen: screen3, EWS-FLI1 expression: low (doxycycline-induced shRNA knockdown).
[11] abbreviates: 2.8 µM, library screen: screen3, EWS-FLI1 expression: high (no doxycycline).
[12] abbreviates: 2.8 µM, library screen: screen3, EWS-FLI1 expression: low (doxycycline-induced shRNA knockdown).
The mark [13] stands for this setting: 8.3 µM, library screen: screen3, EWS-FLI1 expression: high (no doxycycline).
Where [14] appears, read: 8.3 µM, library screen: screen3, EWS-FLI1 expression: low (doxycycline-induced shRNA knockdown).
The mark [15] stands for this setting: 25 µM, library screen: screen3, EWS-FLI1 expression: high (no doxycycline).
Setting [16] is: 25 µM, library screen: screen3, EWS-FLI1 expression: low (doxycycline-induced shRNA knockdown).

Out of some 3,200 compounds screened, about 300 (9.4%) showed activity. The entries come from a sample that favours actives as a whole. Unmarked numbers belong to inactive results.

The source of these data is the supplement of paper PMC6089552.

Turning to `CSc1nc(N)c2ncn(C3OC(COP(=O)(O)OP(=O)(O)O)C(O)C3O)c2n1` (configuration not stated), the “cell viability (log2)” value by setting is: (0.25 µM, library screen: screen2, EWS-FLI1 expression: high (no doxycycline)) 0.0889; (0.25 µM, library screen: screen2, EWS-FLI1 expression: low (doxycycline-induced shRNA knockdown)) 0.0973; (2.5 µM, library screen: screen2, EWS-FLI1 expression: high (no doxycycline)) 0.157; (2.5 µM, library screen: screen2, EWS-FLI1 expression: low (doxycycline-induced shRNA knockdown)) 0.0918.

With `C[C@@H]1CC[C@@]23CCC4(C)[C@@](C=CC5[C@@]6(C)CCC(=O)C(C)(C)C6CC[C@]54C)(OC2=O)C3[C@H]1C` (some centres not stated), the “cell viability (log2)” value is, setting by setting: under setting [1], 0.12; under setting [2], 0.0225; under setting [3], 0.0629; under setting [4], 0.0141.

Take `CCC(C)C(=O)c1c(O)c(C)c2oc3c(C)c(O)c(C(=O)C(C)CC)c(O)c3c2c1O` (configuration not stated): the “cell viability (log2)” value reads like this: under setting [1], 0.0233; under setting [2], 0.116; under setting [3], -0.592 (active); under setting [4], -0.0271.

Take `COc1ccc2c(c1)O[C@@H]1COc3cc(OC)c(OC)cc3[C@@H]1C2=O`: the “cell viability (log2)” value is, setting by setting: under setting [1], -0.0338; under setting [2], 0.0823; under setting [3], -0.0122; under setting [4], -0.0233.

`CCCCCCCCCCCCCCCCCC(=O)OC[C@H](COP(=O)(O)OCC(O)COP(=O)(O)OC[C@@H](COC(=O)CCCCCCCCCCCCCCCCC)OC(=O)CCCCCCCCCCCCCCCCC)OC(=O)CCCCCCCCCCCCCCCCC` (some centres not stated): the “cell viability (log2)” value runs as follows: under setting [1], 0.0223; under setting [2], 0.0715; under setting [3], 0.128; under setting [4], 0.138.

Consider `COCCOC(=O)C1=C(C)NC2=C(C(=O)CCC2)C1c1ccc(C)s1` (configuration not stated), for which the “cell viability (log2)” value was -0.0698 under setting [1], 0.0631 under setting [2], 0.0308 under setting [3] and 0.207 under setting [4].

Take `COC(=O)Nc1ccc(S(=O)(=O)N2C(C)CCCC2C)cc1` (configuration not stated): the “cell viability (log2)” value under setting [1] is 0.0592, the “cell viability (log2)” value under setting [2] is 0.103, the “cell viability (log2)” value under setting [3] was 0.0767 and the “cell viability (log2)” value under setting [4] was 0.0829.

For `COc1cc(C2NC(=S)NC(C)=C2C(=O)Nc2cccc(Cl)c2)cc(OC)c1OC` (configuration not stated), the “cell viability (log2)” value under setting [1] was 0.123, the “cell viability (log2)” value under setting [2] was 0.0893, the “cell viability (log2)” value under setting [3] is 0.204 and the “cell viability (log2)” value under setting [4] is 0.0553.

In the case of `COc1cc2c(cc1OC)[C@@H]1C(=O)c3ccc4c(c3O[C@@H]1CO2)C=CC(C)(C)O4`, the “cell viability (log2)” value under setting [1] was -0.591 (active), the “cell viability (log2)” value under setting [2] is -0.253 (active), the “cell viability (log2)” value under setting [3] is -2.11 (active) and the “cell viability (log2)” value under setting [4] was -0.84 (active).

For the compound `CCN(CCCc1ccccc1)CCCc1ccccc1`, the “cell viability (log2)” value is 0.0709 under setting [1], 0.129 under setting [2], 0.11 under setting [3] and 0.151 under setting [4].

Turning to `COc1cc2c(cc1OC)[C@@H]1C(=O)c3c(O)cc4c(c3O[C@@H]1CO2)C=CC(C)(C)O4`, the “cell viability (log2)” value is -0.205 (active) under setting [1], -0.261 (active) under setting [2], -0.213 (active) under setting [3] and -0.138 under setting [4].

Turning to `Cc1cc(Nc2ccc(O)cc2)n2c(nc3ccccc32)c1C#N`, the “cell viability (log2)” value was 0.079 under setting [1], 0.0759 under setting [2], 0.0987 under setting [3] and 0.0687 under setting [4].

For `CCOc1cccc(C(=O)c2ccc(O)c(O)c2O)c1`, the “cell viability (log2)” value under setting [1] was 0.0703, the “cell viability (log2)” value under setting [2] was 0.005, the “cell viability (log2)” value under setting [3] was 0.0783 and the “cell viability (log2)” value under setting [4] was 0.0694.

As for `CC(=O)O[C@H]1C[C@@H](OC(C)=O)C(C)(C)C2C[C@@H](OC(C)=O)[C@@]3(C)C4=CC(=O)O[C@@H](c5ccoc5)[C@]4(C)CCC3[C@]21C` (some centres not stated), the “cell viability (log2)” value runs as follows: under setting [1], 0.0506; under setting [2], 0.0595; under setting [3], -0.853 (active); under setting [4], -0.345 (active).

As for `C=C(C)C1Cc2c(ccc(C(=O)O)c2O)O1` (configuration not stated), the “cell viability (log2)” value by setting is: under setting [1], 0.0493; under setting [2], -0.00474; under setting [3], 0.106; under setting [4], 0.105.

Take `COc1ccc(OC)c(C2NC(=O)NC(C)=C2C(=O)Nc2ccccc2Cl)c1` (configuration not stated): the “cell viability (log2)” value was 0.0793 under setting [1], 0.107 under setting [2], 0.0921 under setting [3] and 0.116 under setting [4].

Consider `COc1cc(C(=O)N2CCOCC2)c([N+](=O)[O-])cc1OC`, for which the “cell viability (log2)” value is, setting by setting: under setting [1], 0.0993; under setting [2], 0.0316; under setting [3], 0.0928; under setting [4], -0.0159.

`COC(=O)C1=C(C)N=C2SCCC(=O)N2C1c1ccc(OC)cc1` (configuration not stated): the “cell viability (log2)” value was 0.0178 under setting [1], 0.0759 under setting [2], 0.0162 under setting [3] and 0.0699 under setting [4].

On to `Cc1cc(O)c(C)c2c1C(=O)Oc1c(C)c(O)c(C(=O)O)c(C)c1O2`, for which the “cell viability (log2)” value runs as follows: under setting [1], 0.09; under setting [2], 0.103; under setting [3], 0.0454; under setting [4], 0.145.

Take `COc1ccccc1-c1coc2cc(O)ccc2c1=O`: the “cell viability (log2)” value under setting [1] is 0.111, the “cell viability (log2)” value under setting [2] was 0.0685, the “cell viability (log2)” value under setting [3] is 0.111 and the “cell viability (log2)” value under setting [4] was -0.0147.

Turning to `COc1cc(C(=O)O)c(O)c2c1OCO2`, the “cell viability (log2)” value is -0.00582 under setting [1], -0.144 under setting [2], 0.116 under setting [3] and -0.0061 under setting [4].

Take `C[C@@H]1C[C@H]2[C@@H]3C[C@H](F)C4=CC(=O)C=C[C@]4(C)[C@@]3(F)[C@@H](O)C[C@]2(C)[C@H]1C(=O)COC(=O)C(C)(C)C`: the “cell viability (log2)” value runs as follows: under setting [1], 0.00935; under setting [2], -0.0577; under setting [3], 0.0831; under setting [4], -0.0529.

On to `COc1cc(O)c(C(=O)c2ccccc2)c(OC)c1`, for which the “cell viability (log2)” value is 0.0618 under setting [1], 0.0186 under setting [2], 0.0469 under setting [3] and 0.0894 under setting [4].

With `OC[C@H]1O[C@@](CO)(O[C@H]2O[C@H](CO)[C@@H](O)[C@H](O)[C@H]2O)[C@@H](O[C@H]2O[C@H](CO)[C@@H](O)[C@H](O)[C@H]2O)[C@@H]1O`, the “cell viability (log2)” value was 0.0123 under setting [1], 0.0415 under setting [2], 0.0346 under setting [3] and 0.126 under setting [4].

In the case of `COCCOC(=O)C1=C(C)NC(=S)NC1c1ccccc1OC` (configuration not stated), the “cell viability (log2)” value under setting [1] was 0.0949, the “cell viability (log2)” value under setting [2] is 0.0382, the “cell viability (log2)” value under setting [3] was 0.0563 and the “cell viability (log2)” value under setting [4] was 0.0651.

`C=CC(C)(CCC1C(=C)CC(OC(C)=O)C2C(C)(C)CCCC12C)OC(C)=O` (configuration not stated): the “cell viability (log2)” value runs as follows: under setting [1], 0.025; under setting [2], 0.066; under setting [3], 0.163; under setting [4], -0.0558.

In the case of `O=C1[C@H](Cc2ccc(O)cc2)N2C(=O)CCN(C(=O)NCc3ccccc3)[C@H]2CN1Cc1cccc2ccccc12`, the “cell viability (log2)” value reads like this: under setting [5], -0.0101; under setting [6], 0.068; under setting [7], 0.0453; under setting [8], 0.0327; under setting [9], 0.0157; under setting [10], 0.0736. Also, the “cell viability (log2)” value by setting is: under setting [11], 0.0365; under setting [12], 0.0441; under setting [13], -0.0756; under setting [14], -0.205; under setting [15], -1.07 (active); under setting [16], -1.18 (active).

Turning to `O=C(O)[C@@H]1C2CC3c4[nH]c5ccccc5c4CCN3CC2CC[C@@H]1O` (some centres not stated), the “cell viability (log2)” value by setting is: under setting [1], 0.0321; under setting [2], 0.0471; under setting [3], 0.097; under setting [4], 0.142.

Turning to `Nc1ncn([C@H]2C[C@H](O)[C@@H](CO)O2)c(=O)n1`, the “cell viability (log2)” value is, setting by setting: under setting [5], -0.0304; under setting [6], 0.0527; under setting [7], -0.025; under setting [8], 0.0562; under setting [9], -0.0731; under setting [10], 0.022. Besides, the “cell viability (log2)” value was -0.0569 under setting [11]; 0.0493 under setting [12]; -0.0462 under setting [13]; 0.058 under setting [14]; -0.117 under setting [15]; 0.0388 under setting [16].
